IL-1B inflam inh: inflammasome signaling inhibition, IL-1 beta readout; 360,000 compounds, 4.7% hits; THP-1 LPS/ATP IL-1B secretion, AlphaLISA, 16 h; active compounds read low; AID 743279; activity change, % at 57.5 µM; in the data active means activity change below about -50%; inconclusive means mostly about -30% to -49%
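Secreted IL-1B measured by AlphaLISA bead assay after 16 h compound exposure of THP-1 cells; compounds (final up to 57.5 uM) added 1 h before LPS (250 ng/mL) and ATP (1.25 mM) stimulation; lower signal means less secretion.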
HT1080-NT tox: kills 2HG-producing HT-1080-NT fibrosarcoma cells. HT-1080-NT fibrosarcoma viability, CellTiter-Glo ATP luminescence, 48 h. Potency, µM (doses to about 46.1 µM), actives largely listed as cytotoxic. 360,000 compounds, 1.6% hits;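 further: NT is the 2HG producing partner of a matched IDH1 knockdown line; nearly all actives have a fitted effect of over 55% in size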
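HT-1080-NT fibrosarcoma cells (2HG-overproducing), 750 cells/well in RPMI with 5% FBS, dosed after 2 h and incubated 48 h at 37C. CellTiter-Glo luminescence normalized to DMSO and no-cell wells; concentration-response curves fitted and classed.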
TDP1 cell CPT: growth inhibition of DT40 Tdp1-/-;hTDP1 cells with camptothecin (screen for TDP1 inhibitors); chicken DT40 Tdp1-/-;hTDP1 cells + 20 nM CPT, ATP luminescence, 48 h; Potency, µM (highest dose often 46.2 µM), most hits filed as inhibitors; 420,000 compounds, 12% hits; AID 686979; further: nearly all actives have a fitted effect of over 55% in size
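Chicken DT40 Tdp1-/- cells stably complemented with human TDP1 were seeded at 400 cells/well in medium containing 20 nM camptothecin, exposed to pin-transferred compounds, and grown at 37 °C for at least 48 hr. Viability was read as ATP luminescence.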
TDP1 cell noCPT: qHTS for Inhibitors of human tyrosyl-DNA phosphodiesterase 1 (TDP1): qHTS in cells in absence of CPT; DT40 Tdp1-/- hTDP1 cells, no CPT, ATP luminescence, 48 h; Potency, µM (doses to about 46.2 µM), usual class: inhibitors; 420,000 compounds, 15% hits; AID 686978, 2013; further: nearly all actives have a fitted effect of over 55% in size
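Stably hTDP1-transfected Tdp1-null chicken DT40 cells were treated with library compounds minus camptothecin and grown for at least 48 hr at 37 °C, after which cellular ATP was quantified by luminescence.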
ALOX12 inh: ALOX12 (human) lipoxygenase inhibition; purified 12hLO, xylenol orange hydroperoxide absorbance; Potency, µM (series often up to 108 µM), usual class: inhibitors; 580,000 compounds, 1.1% hits
Target sequence (P18054 whole entry, looked up): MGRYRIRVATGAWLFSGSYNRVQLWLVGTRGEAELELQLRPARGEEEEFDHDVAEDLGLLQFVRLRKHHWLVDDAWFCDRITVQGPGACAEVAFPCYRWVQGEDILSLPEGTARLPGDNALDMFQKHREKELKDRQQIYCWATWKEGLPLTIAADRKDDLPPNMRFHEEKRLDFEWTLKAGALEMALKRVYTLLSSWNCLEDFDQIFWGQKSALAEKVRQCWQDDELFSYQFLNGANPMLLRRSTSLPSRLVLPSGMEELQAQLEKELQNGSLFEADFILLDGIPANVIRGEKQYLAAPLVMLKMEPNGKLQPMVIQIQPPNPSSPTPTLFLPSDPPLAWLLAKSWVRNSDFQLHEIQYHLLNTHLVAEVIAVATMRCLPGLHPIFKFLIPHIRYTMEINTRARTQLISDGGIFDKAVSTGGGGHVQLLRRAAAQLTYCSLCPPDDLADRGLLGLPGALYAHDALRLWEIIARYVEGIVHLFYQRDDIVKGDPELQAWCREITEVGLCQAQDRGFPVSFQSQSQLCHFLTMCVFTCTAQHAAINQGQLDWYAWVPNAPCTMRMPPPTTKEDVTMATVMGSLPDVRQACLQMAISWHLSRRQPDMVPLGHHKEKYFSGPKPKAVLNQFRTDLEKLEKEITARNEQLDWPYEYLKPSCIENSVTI
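Hydroperoxide product was detected by ferrous iron/xylenol orange as the 573 to 405 nm absorbance ratio. Arachidonic acid at 40 uM (final) was turned over for 30 min at room temperature by 150 nM human 12hLO, pH 7.0 Hepes buffer, after 15 min compound preincubation.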
HT1080 IDH1KD tx: HT-1080 IDH1 knockdown cell toxicity (counter line); HT-1080 IDH1 knockdown viability, ATP luminescence, 48 h; Potency, µM (doses to about 46.1 µM), actives largely listed as cytotoxic; 360,000 compounds, 2% hits; AID 686971
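After a 2 h attachment period, IDH1KD HT-1080 cells took pin-transferred compound for 48 h at 37 °C; ATP-based luminescence after 10 min room-temperature reagent incubation reported viability.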
Numbers stand for hits; 0 = inactive; ? = inconclusive; - = no result shown; [ ] = dose if it differs, or a comment. Many of the other results were omitted from the sample, so hits are more common in it than they were. Unless noted, the call rests on the fitted dose curve; in most records, active means well fitted curve in the direction sought with a large enough effect; inconclusive means small, poorly fitted or top-dose-only effect, or another doubt; inactive means no such curve, though single readings can be large; an effect the other way counts as inactive or inconclusive.

SMILES	IL-1B inflam inh	HT1080-NT tox	TDP1 cell CPT	TDP1 cell noCPT	ALOX12 inh	HT1080 IDH1KD tx
COc1ccccc1NC(=O)Nc1nc(CC(=O)Nc2cccc(F)c2)cs1	0	0	?	?	0	0
CC(C)(C)OC(=O)NCCCC[C@H](NC(=O)c1[nH]cnc1C(=O)Nc1ccccc1)C(=O)OC(C)(C)C	?	0	14.6µM	23.1µM	0	?
COC(=O)c1ccc(C(=O)OC)c(NC(=O)CSc2cccc[n+]2[O-])c1	0	?	0.92µM	0.731µM	0	0
C=CC[C@H](CC(=O)OC(C)(C)C)C(=O)OC[C@H]1CCCN1C(=O)[C@@H](CC=C)CC(=O)N(CCO)Cc1ccccc1	?	0	18µM	21µM	0	0
COc1ccc(-c2c(C#N)c(N)nc3c2c(=O)n(C)c(=O)n3C)cc1	0	0	?	13µM	0	0
O=C(COCc1cc(-c2ccc(F)cc2)on1)Nc1cc(F)ccc1F	-	-	0	0	0	-
COc1ccc(/C=C2/SC(=S)N(CCCC(=O)Nc3ccc(O)cc3)C2=O)cc1	0	?	?	?	0	?
Cc1nc(-c2ccccn2)sc1C(=O)NC1CCC(C(F)(F)F)CC1 (stereo not drawn)	-	-	-	-	0	-
CCOC(=O)C1(Cc2cccc(Cl)c2)CCCN(C(=O)c2cc(C(C)C)nn2C)C1 (stereo not drawn)	?	0	15µM	?	0	0
CN1CCN(c2ccc(NC(=S)NC(=O)c3cccc4c(Br)cccc34)cc2)CC1	0	0	20.6µM	18.4µM	0	0
Cc1cc(NC(=O)CSCC(=O)Nc2cc(C(F)(F)F)ccc2N2CCOCC2)no1	0	0	0	0	0	0
Cc1ccc(NC(=O)Cn2c(-c3ccc4c(c3)OCO4)cn(-c3ccccc3)c2=O)cc1C	-	-	0	0	0	-
O=C(Cc1ccccc1)Nc1c(C(=O)N2CCN(c3ccc(F)cc3)CC2)oc2ccccc12	-	-	16µM	26µM	0	-
CCOC(=O)c1[nH]c2ccc(C)cc2c1NC(=O)CC	-	-	-	-	0	-
Cc1ccc2cc3cc(C(=O)N4CCCCC4C)oc3nc2c1 (stereo not drawn)	-77	0	?	?	0	0
CC(C)(C)Cc1c(-c2ccco2)nc2ccc(Cl)cn12	0	0	25.9µM	0	?	0
CCCSc1nnc(NC(=O)Nc2ccc(C)cc2)s1	0	0	?	?	0	0
O=C(Nc1ccc(F)cc1F)C1(CCO)CCN(c2ncccn2)C1 (stereo not drawn)	-	-	-	-	0	-
COc1cccc(C2CC(=O)Oc3c2c(=O)[nH]c2ccccc32)c1 (stereo not drawn)	-	-	-	-	0	-
COCc1nc(C2CCN(C(=O)c3cccn3C)C2)no1 (stereo not drawn)	-	-	-	-	0	-
CCCCCc1cc(=O)oc2c(C(CCN(CC)CC)c3cc(OC)c(OC)c(OC)c3)c(OC)cc(OC)c12 (stereo not drawn)	?	?	?	18µM	?	18µM
Cc1ccc(CN(C)c2nc(-c3cccnc3)nc3ccccc23)o1	0	0	?	16.4µM	0	0
COCc1nc(NCCCc2c(C)noc2C)cc(C2CC(N)C2)n1 (stereo not drawn)	-	-	-	-	0	-
COc1cc2c(cc1OC)C(C)N(C(=O)c1cccs1)CC2 (stereo not drawn)	0	0	?	?	0	0
CN(C)c1ccc(-c2ccnc3c2CC(C)(C(=O)NCc2cccc(Cl)c2)O3)cc1 (stereo not drawn)	?	?	23µM	21µM	?	?
SMILES	IL-1B inflam inh	HT1080-NT tox	TDP1 cell CPT	TDP1 cell noCPT	ALOX12 inh	HT1080 IDH1KD tx
COc1ccc2cc(C(c3nnnn3CCc3ccccc3)N3CCCC(C)C3)c(=O)[nH]c2c1 (stereo not drawn)	-84.8	0	?	?	?	0
CC(=O)Nc1cccc(NC(=O)Cc2nc(-c3ccccc3)sc2-c2ccc(C)cc2)c1	0	0	?	?	0	?
O=C(/C(=C/c1ccncc1)n1ccnc1)c1ccc(Cl)cc1Cl	0	0	16µM	13µM	?	0
O=C(O)c1ccc(-c2ccc(/C=N/Nc3ccc([N+](=O)[O-])cc3)o2)cc1	0	0	?	0	?	0
CC(C)COc1ccc(-c2nnc(-c3ccco3)o2)cc1	0	0	0	0	0	0
N/C(Cc1cccc2ccccc12)=N\OC(=O)c1ccc2c(c1)OCO2	0	0	16µM	21µM	0	0
CC(C)CNC(=O)N1CCC(Nc2cccnc2)C1 (stereo not drawn)	-	-	-	-	0	-
COc1ccccc1CCn1cnc(Cc2ccccc2)c1C(C)C	-52	?	7.3µM	7.3µM	0	?
CCOc1cccc(-c2nn(-c3ccccc3)cc2/C=C(/C#N)C(=O)NCCCn2ccnc2)c1	-99	26µM	?	?	0	?
O=C(COc1ccc(Cl)cc1)Nc1ccc(Cc2ccncc2)cc1	-71	0	?	?	0	0
Cc1cc(C)cc(OCCn2c(C3CC(=O)N(c4ccccc4Cl)C3)nc3ccccc32)c1 (stereo not drawn)	-	-	?	21µM	0	-
COc1ccc(NC(=O)C(c2ccc(C(F)(F)F)cc2)n2c(=O)c(-c3cc4ccccc4[nH]3)nc3ccccc32)cc1 (stereo not drawn)	0	?	18µM	?	0	?
Cc1ccc(C)c(NC(=O)N2CCC(Oc3ncccc3C(=O)N3CCCCC3)C2)c1 (stereo not drawn)	-	-	-	-	0	-
O=C(Nc1ccc2oc(Cc3ccc(Cl)cc3)nc2c1)c1cccnc1	-67.5	?	?	?	?	0
Cc1ccc(C(=O)NNc2nc3ccccc3nc2C(F)(F)F)cc1	0	0	?	23µM	0	0
COc1ccc(-c2coc3cc4oc(=O)cc(C)c4cc23)cc1F	0	0	?	0	0	0
COc1cc(OC)cc(C(=O)Oc2cc(C)cc(C)c2)c1	-	-	-	-	0	-
Cc1ccc(N(C(=O)c2snc(C(N)=O)c2N)C(C(=O)NC2CCCC2)c2ccc(C)o2)cc1 (stereo not drawn)	-77.2	0	?	?	?	0
O=C(c1cccc(F)c1)N1CCC2(CCN(Cc3cc(C(F)(F)F)cc(C(F)(F)F)c3)CC2)CC1	-	-	?	18.4µM	0	-
COc1ccc(-c2c(-c3cc(OC)cc(OC)c3)n(C)c3ccc(-c4ccc(OC)c(F)c4)cc23)cc1	0	0	0	?	0	0
CN1CCCC2(CCCN(Cc3nc(Cc4cccc(C(F)(F)F)c4)no3)C2)C1 (stereo not drawn)	-74.7	0	0	?	0	0
CSCC(=O)N1C[C@@H](NC(=O)Nc2ccc(F)cc2F)C[C@H]1C(=O)N[C@@H](Cc1cccs1)C(N)=O	-	-	-	-	0	-
N#Cc1cccc(C(=O)N2CCN(c3oc(C4CC4)nc3C#N)CC2)c1	-	-	-	-	0	-
COc1ccc(CNc2ncnc3ccc(-c4ccc(C(=O)N(C)C)cc4)cc23)c(OC)c1	-	-	?	?	0	-
COc1ccc(-c2nc(-c3cccs3)sc2-c2ccc(OC)cc2)cc1	-	-	-	-	0	-
Cc1cc(S(=O)(=O)NCc2ccccc2)ccc1OCC(=O)Nc1cccc([N+](=O)[O-])c1	?	0	18.4µM	20.6µM	0	?
Cc1ccc2c(c1)c(C(=O)N1CCC3(CCNC(=O)CC3)CC1)nn2C	-	-	-	-	0	-
O=C(NCc1cccs1)C1CCCN1C(=O)Nc1ccccc1Cl (stereo not drawn)	0	0	0	23µM	0	0
